Compound activity as filed in PubChem BioAssay.
This is a sample that favours compounds with a hit; in the whole collection about 2.6% have one here.
Cruzain noTriton: cruzain (T. cruzi) inhibition without detergent; P25779; purified cruzain, Z-FR-AMC fluorescence, no detergent; Potency, µM, for inactives: max response, negative = inhibition, most hits filed as inhibitors; hit rate 2.3% among 200,000;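 note: plate controls were enzyme without inhibitor for no effect and buffer without enzyme for full effect; nearly all actives have a fitted effect of over 40% in size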
Target sequence (P25779 123-467 limits assumed): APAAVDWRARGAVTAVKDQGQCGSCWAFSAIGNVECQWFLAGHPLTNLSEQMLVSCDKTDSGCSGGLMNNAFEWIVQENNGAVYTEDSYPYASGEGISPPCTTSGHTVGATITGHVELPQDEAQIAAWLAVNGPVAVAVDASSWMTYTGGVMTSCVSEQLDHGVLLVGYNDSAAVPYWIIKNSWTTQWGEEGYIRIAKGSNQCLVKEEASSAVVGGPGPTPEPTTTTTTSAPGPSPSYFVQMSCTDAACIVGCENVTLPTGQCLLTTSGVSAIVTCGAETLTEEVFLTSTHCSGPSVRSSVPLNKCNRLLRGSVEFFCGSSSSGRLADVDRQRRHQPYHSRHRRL
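Detergent-free condition (0.00005% Triton X-100) in acetate buffer pH 5.5 with DTT. 1.5 nM enzyme and compound were pre-mixed 15 min, then 2 uM Z-FR-AMC substrate added; reaction progress from fluorescence change between first and third reads (60 s).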
Cruzain Triton: cruzain (T. cruzi) inhibition with detergent | purified cruzain, Z-FR-AMC fluorescence, 0.01% Triton | P25779 | Potency, µM, for inactives: max response, negative = inhibition, hits mostly inhibitors | hit rate 0.43% among 200,000;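 note: plate controls were neutral wells for no effect and buffer without enzyme for full effect; nearly all actives have a fitted effect of over 40% in size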
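In this qHTS format, compounds are incubated with 1.5 nM cruzain for 15 min at room temperature before 2 uM Z-FR-AMC is added. Release of AMC is followed at 360/450 nm, and progress is taken as the 60 s fluorescence difference.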
Starred values were filed as active, the others as inactive; ! = not active in a repeat. Calls come from the whole dose curve; as a rule, active = well fitted curve in the direction sought with a large enough effect; inconclusive = small, poorly fitted or top-dose-only effect, or another doubt; inactive = no such curve, though single readings can be large; an effect the other way counts as inactive or inconclusive. Potency is the fitted concentration of half-maximal effect.

Screening Cc1cccc(N2CCN(S(=O)(=O)c3ccc(F)c(C(=O)Nc4cccc(Cl)c4C)c3)CC2C)c1 (stereo unspecified) returned Cruzain noTriton 13µM* and Cruzain Triton 1%.
Screening O=C(Cn1cnc2cc([N+](=O)[O-])ccc2c1=O)Nc1ccc2c(c1)CCC2 returned Cruzain noTriton 16µM* and Cruzain Triton 0%.
O=C(COC(=O)COc1ccc(Cl)cc1)NCc1cccs1 was read as Cruzain noTriton 3% and Cruzain Triton -3%.
For CCc1cc(=O)oc2cc(C)c(CN3CCCC3)c(O)c12 the results were Cruzain noTriton 7% and Cruzain Triton -11%.
Screening FC(F)(F)c1cnc(Sc2nnc(-c3cccs3)n2CC2CCCO2)c(Cl)c1 (stereo unspecified) returned Cruzain noTriton -10% and Cruzain Triton 1%.
COc1ccc(COc2cc(-c3cccc(OC)c3)nc3ccc(N)cc23)cc1 was read as Cruzain noTriton inconclusive and Cruzain Triton 0%.
Screening CCn1c(NC(=O)c2ccc(C)cc2)c2ccccc2nc1=O returned Cruzain noTriton 11% and Cruzain Triton 0%.
Cc1ccc(C(=O)NCC(=O)OCC(=O)Nc2ccccc2[N+](=O)[O-])cc1 was read as Cruzain noTriton 7.9µM* and Cruzain Triton 11µM*.
Screening CCCn1c(=O)c(C(=O)NNS(=O)(=O)c2ccc(C)cc2)c(O)c2ccccc21 returned Cruzain noTriton 13µM* and Cruzain Triton -4%.
Cc1ccccc1OCc1nnc(SCC(=O)Nc2ccc3c(c2)OCO3)n1C was read as Cruzain noTriton 5% and Cruzain Triton -3%.
Screening COc1ccc(S(=O)(=O)c2c(Nc3c(C)cccc3C)sc(C(=O)c3ccc(F)cc3)c2N)cc1 returned Cruzain noTriton 6.3µM* and Cruzain Triton 5%.
Screening Cc1cc(C)nc(NC(=NCCc2c[nH]c3ccccc23)NC(=O)Nc2cccc([N+](=O)[O-])c2)n1 returned Cruzain noTriton 10µM* and Cruzain Triton -3%.
Screening COc1ccccc1-c1nn2c(-c3ccccc3Cl)nnc2s1 returned Cruzain noTriton -16% and Cruzain Triton 1%.
`Cc1nc(NC(=O)/C=C/c2ccccc2)sc1C(=O)Nc1ccc(Cl)cc1` gave Cruzain noTriton 1% and Cruzain Triton 6%.
For O=C(/C=C/c1ccc(Cl)cc1Cl)c1nc2ccccc2[nH]1 the results were Cruzain noTriton 7.9µM* and Cruzain Triton 4%.
For CC(=O)c1nn(-c2ccc(Br)cc2)cc1C(=O)c1ccccc1 the results were Cruzain noTriton inconclusive and Cruzain Triton -1%.
For Cc1ccc(-n2nc3c(=O)n(CC(=O)NCc4ccco4)nc(C)c3c2C)cc1 the results were Cruzain noTriton 5% and Cruzain Triton -1%.
For CC(C)c1ccc(C2Sc3ccccc3NC3=C2C(=O)c2ccccc23)cc1 (stereo unspecified) the results were Cruzain noTriton 10µM* and Cruzain Triton -4%.
Screening O=C(CN1C(=O)S/C(=C\C=C\c2ccccc2)C1=O)Nc1ccc(O)cc1 returned Cruzain noTriton -5% and Cruzain Triton -6%.
Screening CCS(=O)(=O)c1oc(-c2ccc(F)cc2)nc1S(=O)(=O)c1ccccc1 returned Cruzain noTriton -12% and Cruzain Triton -7%.
`Nc1nc(-c2ccccc2)cs1` gave Cruzain noTriton 4% and Cruzain Triton -1%.
`N#CC1=C(N)SC(N)=C(C#N)C1c1cccc(Oc2ccccc2)c1` gave Cruzain noTriton 25µM* and Cruzain Triton -18%.
For CCCCc1ccc(NC(=O)COc2cccc3c(=O)n(C)ccc23)cc1 the results were Cruzain noTriton 20µM* and Cruzain Triton -2%.
Screening Cc1ccc(OCC(O)CN2CCN(CC(O)COC(C)C)CC2)c(C(C)(C)C)c1 (stereo unspecified) returned Cruzain noTriton 1% and Cruzain Triton 3%.
COc1cccc(Cn2cnc3c(NS(=O)(=O)c4cc(Cl)ccc4Cl)c(C)c(C)cc32)c1 was read as Cruzain noTriton inconclusive and Cruzain Triton -6%.
Screening Cc1ccc(-c2noc(CN3CCN(c4ccccc4F)CC3)n2)cc1 returned Cruzain noTriton 2% and Cruzain Triton -5%.
Screening COc1ccccc1NC(=O)CSc1nc(-c2ccc(C(C)(C)C)cc2)c(C#N)c(=O)[nH]1 returned Cruzain noTriton inconclusive and Cruzain Triton 25µM*.
For COc1ccc(C(C(=O)NC2CCCC2)N(C(=O)c2snc(-c3ccc(F)cc3)c2N)c2ccc(F)cc2)cc1 (stereo unspecified) the results were Cruzain noTriton 25µM* and Cruzain Triton 3%.
`COC(=O)c1nnn(-c2nonc2N)c1CSc1ccccn1` gave Cruzain noTriton -1% and Cruzain Triton 4%.
`Cc1nn2c(N)c(C#N)cnc2c1-c1ccccc1` gave Cruzain noTriton 10% and Cruzain Triton -5%.
`O=C(CSCCO)Nc1cccc([N+](=O)[O-])c1` gave Cruzain noTriton 6% and Cruzain Triton -1%.
`O=S(=O)(c1ccccc1)c1nc(-c2ccco2)oc1NCc1ccccc1` gave Cruzain noTriton 25µM* and Cruzain Triton 22µM*.
CCn1c(=O)c(C(=O)NNS(=O)(=O)c2ccc(Cl)cc2)c(O)c2ccccc21 was read as Cruzain noTriton 25µM* and Cruzain Triton -9%.
COc1ccc2[nH]c(=O)c(CN(Cc3cccs3)Cc3nnnn3Cc3ccccc3)cc2c1 was read as Cruzain noTriton 3% and Cruzain Triton -1%.
`O=C(Oc1ccc(C(=S)N2CCOCC2)cc1Br)c1cc(Cl)ccc1Cl` gave Cruzain noTriton inconclusive and Cruzain Triton -1%.
`Cc1ccc2c(c1)C1CCCC3C1N2CC(=O)N3Cc1ccccc1` (stereo unspecified) gave Cruzain noTriton 13µM* and Cruzain Triton -4%.
For CCCC(=O)Nc1cc(=O)[nH]c2ncnn12 the results were Cruzain noTriton -4% and Cruzain Triton 3%.
O=c1ncn(-c2cccc(F)c2)c2ncccc12 was read as Cruzain noTriton 0% and Cruzain Triton -1%.
`N[C@@H](Cc1cc(I)c(Oc2ccc(O)c(I)c2)c(I)c1)C(=O)O` gave Cruzain noTriton 13µM*! and Cruzain Triton inconclusive.
`Cc1cc(N/C=C/C(=O)c2ccc(Br)cc2)no1` gave Cruzain noTriton inconclusive and Cruzain Triton -5%.
Screening Cc1cc(C)n(C(=O)CNC(=O)c2ccc3c(c2)OCCO3)n1 returned Cruzain noTriton -7% and Cruzain Triton 4%.
Screening CCOc1ccc(C(=O)Nc2cccc(-c3cc4ccccc4oc3=O)c2)cc1[N+](=O)[O-] returned Cruzain noTriton inconclusive and Cruzain Triton 1%.
`COc1ccc(-c2nnc(SCC(=O)Nc3cccc(Cl)c3C)nc2-c2ccc(OC)cc2)cc1` gave Cruzain noTriton 0% and Cruzain Triton 1%.
`C/C(=N\Nc1nnc(-c2ccccc2)c(-c2ccccc2)n1)c1cccc([N+](=O)[O-])c1` gave Cruzain noTriton inconclusive and Cruzain Triton -6%.
Screening CCCCOC(=O)c1ccc(Nc2nc3ccccc3c3nnc(C)n23)cc1 returned Cruzain noTriton inconclusive and Cruzain Triton -3%.
Screening COc1ccccc1N1CCN(C(=O)c2oc3ccc(Br)cc3c2C)CC1 returned Cruzain noTriton inconclusive and Cruzain Triton -3%.
